# Measurements as given in PubChem BioAssay AID1851 (National Center for Advancing Translational Sciences (NCATS), 2009).
# About 4,000 (25%) of roughly 16,000 compounds were called active. Not shown: some 26% with an inconclusive outcome. The list is a sample of the results. A number with no mark means an inactive call. The call rests on the fitted dose curve; in most records, active means well fitted curve in the direction sought with a large enough effect; inconclusive means small, poorly fitted or top-dose-only effect, or effect the other way; inactive means no such curve, though single readings can be large or run the other way.
# Molecular target: Cytochrome P450 2C9 (Homo sapiens) (UniProt P11712)
# Sequence (P11712 whole entry, looked up): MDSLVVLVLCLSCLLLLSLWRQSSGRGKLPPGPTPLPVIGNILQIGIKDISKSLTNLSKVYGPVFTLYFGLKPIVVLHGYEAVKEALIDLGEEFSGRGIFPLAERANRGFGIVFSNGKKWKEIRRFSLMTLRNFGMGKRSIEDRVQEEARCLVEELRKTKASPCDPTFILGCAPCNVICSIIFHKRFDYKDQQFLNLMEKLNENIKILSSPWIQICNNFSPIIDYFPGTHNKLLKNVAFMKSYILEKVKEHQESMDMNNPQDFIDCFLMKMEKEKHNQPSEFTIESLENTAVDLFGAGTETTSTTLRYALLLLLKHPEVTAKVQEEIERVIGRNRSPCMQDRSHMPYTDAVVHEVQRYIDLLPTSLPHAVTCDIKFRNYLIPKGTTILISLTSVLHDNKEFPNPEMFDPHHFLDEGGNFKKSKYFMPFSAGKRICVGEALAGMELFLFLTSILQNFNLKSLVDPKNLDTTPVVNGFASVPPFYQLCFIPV
# Assay: Cytochrome panel assay with activity outcomes
# Conditions: recombinant CYP, pro-luciferin dealkylation, luminescence, p450-cyp2c9; series mostly up to 57.1 µM; activity, negative = inhibition: at the top concentration
# On the % scale 0 is the no-effect control and ±100 the full control effect.
SMILES,"activity, negative = inhibition",AC50
COc1cc(/C=C2/C(=N)N3OC(C)=CC3=NC2=O)ccc1OCCOc1ccc(C)cc1,-13.9%,
CC1CCc2cc(F)ccc2N1C(=O)CSc1nnc2c(n1)[nH]c1ccc(F)cc12 (stereo unspecified),,1.78 µM (active)
O=C(O)[C@@H](Cc1c[nH]c2ccccc12)C(=O)NO,-10.3% [at 11.4 µM],
CCN1CCCCC(=N/O)/C(=N/O)CCCC1,-7.4% [at 11.4 µM],
CCOc1ccc(C2C(C(=O)O)c3ccccc3C(=O)N2CCN2CCOCC2)cc1 (stereo unspecified),7.76%,
COC(=O)[C@H](CCSC)NC(=O)C/C=C\[C@@H](C)[C@@H](CO)OC,-1.66% [at 11.4 µM],
Cc1nn(C(C)C(=O)Nc2ccc(Cl)cn2)c(C)c1[N+](=O)[O-] (stereo unspecified),,14.1 µM (active)
C[N+](C)(C)CC(=O)O,6.18%,
CCC(c1nnnn1CCOC)N1CCN(C(=O)c2ccco2)CC1 (stereo unspecified),-40.7%,
COc1c(/C=N/Nc2ccc([N+](=O)[O-])cc2[N+](=O)[O-])c(C)nn1-c1ccccc1,,20 µM (active)
CC(C)C[C@H](NC(=O)[C@@H](O)[C@H](N)Cc1ccccc1)C(=O)O,19.9%,
N[C@H](C(=O)O)[C@H](OCc1ccccc1)C(=O)O,,10 µM (active)
COCC(=O)Oc1c(S(=O)(=O)c2ccc(C)cc2)c(C)nn1-c1ccccc1,,1.78 µM (active)
Fc1ccc2nc(Nc3nc4c(s3)CCCC4)sc2c1,,14.1 µM (active)
COc1ccc(-n2c(=O)c(-c3cccc(C#N)c3)nc3cnc(N4CCNCC4)nc32)cc1,-21%,
O=C(Nc1ccccc1)N1CCC2(CC1)CCN(C(=O)c1csnn1)CC2,-13.4%,
Cc1[nH]c2c(C)ccc(C)c2c1CC(=O)O,-16.5% [at 11.4 µM],
Cc1nn(C(=O)c2cccnc2)c(C)c1Sc1ccc(Br)cc1,,10 µM (active)
CC(=O)N1CCC2(CC1)CCN(c1ccccn1)CC2,11.7%,
COc1ccccc1CCn1c(=O)c(-c2cccs2)nc2cncnc21,,2.51 µM (active)
N#C/C(=C\c1ccc(Cl)cc1)c1nc2ncccc2[nH]1,,7.08 µM (active)
CCN(CC)CCOC(=O)[C@@H](Cc1cccc2ccccc12)C[C@@H]1CCCO1,19.7% [at 25.6 µM],
N#C/C(=C\c1ccccc1)c1nc2ncccc2[nH]1,,5.01 µM (active)
C/C(=N\NC(=O)c1ccc(Cl)cc1)c1cccc(NC(=O)C(C)C)c1,-11.6%,
O=C(CSCc1ccccc1Cl)NNC(=O)c1ccccc1,-11.5%,
Cc1ccc(C)c(OCCCC(C)(C)C(=O)O)c1,,6.31 µM (active)

SMILES,"activity, negative = inhibition",AC50
O=C(O)CCC(=O)c1ccc(Cl)cc1,18.6% [at 11.4 µM],
CC(=O)N1CCC2(CC1)CCN(C(=O)Nc1cccc(F)c1)CC2,-1.66%,
CN(C)c1ncc2nc(-c3cccs3)c(=O)n(C[C@H]3CCCO3)c2n1,,inactive
CCCC(=O)Nc1ccc(C(=O)/C=C/c2ccc(SC)cc2)cc1,,1.78 µM (active)
COc1ncc2nc(-c3cn(C)c4ccccc34)c(=O)n(Cc3ccc(F)cc3)c2n1,5.67%,
NCC(=O)Nc1ccc(Cl)cc1C(=O)c1ccc[nH]1,-20.4% [at 11.4 µM],
COc1ccc(C2/C(=C(/O)c3ccc4c(c3)CC(C)O4)C(=O)C(=O)N2CCN2CCOCC2)cc1 (stereo unspecified),-36.8%,
COc1ccccc1N1CCN(CCn2c(=O)[nH]c3c([nH]c4ccccc43)c2=O)CC1,-9.66%,
Cn1c(=O)c2[nH]c(CCCCC(=O)O)nc2n(C)c1=O,-3.07% [at 11.4 µM],
c1csc(CNc2cc(-c3ccoc3)ncn2)c1,-7.77% [at 2.29 µM],
COc1ccccc1C(=O)NCCn1cc(SCC(=O)Nc2nnc(C)s2)c2ccccc21,,2.24 µM (active)
CCCC[C@@H]1C[C@H]1C(NC(=O)c1ccccc1)c1ccccc1C(F)(F)F (stereo partly specified),,1.26 µM (active)
CC(=O)NCCNc1ncncc1-c1ccccc1CN(C)C,4.96% [at 2.29 µM],
CS(=O)(=O)N1CCC2(CC1)CN(C(=O)Nc1cccc(C#N)c1)C2,-4.82%,
CC(=O)c1ccc(N2CCC(c3cc(-c4ccc(Cl)cc4Cl)n[nH]3)CC2)c([N+](=O)[O-])c1,,3.98 µM (active)
O=C(O)CONC(=O)c1cc(OCC(F)(F)F)ccc1OCC(F)(F)F,4.3%,
COc1ccc(-c2noc(C3CCCN(C(=O)c4ccccc4OC)C3)n2)cc1OC (stereo unspecified),,11.2 µM (active)
Cc1ccc(C(N)=Nc2ccccc2)cc1,3.59% [at 11.4 µM],
COc1ccc(-c2cc(C(=O)NCc3cccnc3)no2)cc1OC,23.4%,
O=C(Nc1nc2ccccc2n1Cc1ccccc1)c1ccc(COc2ccccc2[N+](=O)[O-])o1,,2 µM (active)
CCCOc1ccccc1C1CC(=O)NC(C)=C1C(=O)OCC(C)C (stereo unspecified),,1.12 µM (active)
Cc1ccc(NC(=O)c2ccc(NCC3CCCO3)c([N+](=O)[O-])c2)cc1Cl (stereo unspecified),,1.12 µM (active)
CSc1ccc(CNc2ccccc2)cc1,,12.6 µM (active)
CN1CCN(c2ccc([N+](=O)[O-])cc2C(=O)N2CCOCC2)CC1,14.2%,
COc1ccc(NC(=S)N(CCc2nc3cc(C)c(C)cc3[nH]2)Cc2cccnc2)cc1,,7.94 µM (active)
Cc1noc(C)c1-c1cncnc1NCCN1CCOCC1,-15.1% [at 2.29 µM],

SMILES,"activity, negative = inhibition",AC50
COc1cccc(CNc2ccc(F)c(Cl)c2)c1O,,2.82 µM (active)
O=C1N/C(=C\c2ccc(N3CCOCC3)c(F)c2)C(=O)N1Cc1ccccc1,-22.3%,
O=C(c1cccc(F)c1)N1CCC2(CC1)CN(Cc1ccccc1)C2,-9.48%,
NCCOB(c1ccccc1)c1ccccc1,-20%,
Cc1cc(C)n(-c2nc3c(c(=O)[nH]c(=O)n3C)n2CC(C)C)n1,-2.02%,
COc1ccc(NC(C)=O)cc1NC(=O)CN1CCN(C2c3ccccc3-c3ccccc32)CC1,,10 µM (active)
Fc1cccc(C2NC(=S)NC3=C2N2CCC3CC2)c1 (stereo unspecified),-27.1%,
Cc1ccc(-n2c(N)c(C(=O)NCc3ccco3)sc2=S)cc1,,14.1 µM (active)
NC(N)=NC(N)=Nc1ccc(S(N)(=O)=O)cc1,-4.01% [at 11.4 µM],
CC12CC(NC(=O)N1c1cccc(C(=O)NCc3ccccc3)c1)c1ccccc1O2 (stereo unspecified),,3.98 µM (active)
O=C1CCCC=C1[C@H](O)c1ccc([N+](=O)[O-])cc1,-18.1% [at 11.4 µM],
CC(C)C(=O)Cc1ccc2ccccc2n1,7.52% [at 11.4 µM],
O=C(CSc1nc2ccc([N+](=O)[O-])cc2s1)c1ccc2ccccc2c1,-5.5% [at 11.4 µM],
CC(=O)OC[C@@H]1O[C@@H](O/N=C2/C[C@@H](O)[C@@H](O)[C@@H]3[C@@H]4C(=O)N(C(C)(C)C)C(=O)[C@H]4CC[C@H]23)[C@H](OC(C)=O)[C@H](OC(C)=O)[C@@H]1OC(C)=O,2.66% [at 11.4 µM],
CC1(C)C2([N+](=O)[O-])CN3CC1([N+](=O)[O-])CN(C2)C3c1ccccc1 (stereo unspecified),-20.9%,
COc1ccc(CCC(C)Nc2cccc(F)c2)cc1 (stereo unspecified),,12.6 µM (active)
CC(C)(C)c1nnc(NC(=O)c2cc(-c3ccccc3)nc3ccccc23)s1,,7.08 µM (active)
Cc1cc2c(nc1C)CCCN2CC(O)CN1CCCc2nc(C)c(C)cc21,-10.8% [at 11.4 µM],
O=C(N[C@@]1(C(=O)O)C[C@@H]1c1ccccc1)c1ccccc1,5.78% [at 11.4 µM],
c1ccc(-c2cccc(N3CCC4(CCNCC4)CC3)c2)cc1,-3.68%,
COC(=O)C1=C(C)OC(N)=C(C#N)C1c1cc(OC)ccc1OC (stereo unspecified),,5.01 µM (active)
O=C(O)Cn1c(-c2ccccc2)nc2ccccc21,-9.81%,
O=C1CCCCCC1C1(O)C(=O)Nc2ccc(Br)cc21 (stereo unspecified),-11.1%,
O=C(CSc1nc2ccccc2c(=O)n1NC(=O)Cc1ccccc1)NCc1ccccc1Cl,,0.398 µM (active)
COc1ccccc1-c1nccc(NCc2cnc(C)cn2)n1,19.3% [at 2.29 µM],
COc1ccc(NC(=O)CSc2nc(-c3ccc(C)cc3)cc(C(F)(F)F)c2C#N)cc1,,0.794 µM (active)

SMILES,"activity, negative = inhibition",AC50
CN(Cc1ccco1)c1ncnc2ccc(-c3ccoc3)cc12,-10.5% [at 2.29 µM],
CCNc1ncc2nc(-c3ccccc3)c(=O)n(Cc3cccs3)c2n1,-29.9%,
Cn1cc(-c2nc3cnc(N4CCNCC4)nc3n(-c3ccccc3)c2=O)c2ccccc21,-8.65%,
N#Cc1c2n(c3c(=S)nc[nH]c13)CCCCC2,,17.8 µM (active)
CC(C)NC[C@@H](O)c1ccc(O)c2ncccc12,11% [at 11.4 µM],
COc1ccc(O[C@H]2C=C[C@@H](c3ccccc3)O[C@H]2COC(=O)CC/C(C)=N/OCC[C@@H]2C=C[C@H](OC(C)=O)[C@H](COC(C)=O)O2)cc1,,3.98 µM (active)
Cc1ccc(N2C(=O)CC(c3ccsc3)C3=C2CC(C)(C)CC3=O)cc1 (stereo unspecified),,3.98 µM (active)
CCCn1cnc2c1c(=O)n(CCCCC(C)=O)c(=O)n2C,4.22%,
N#Cc1ccccc1-c1ccc2ncnc(NC3CC3)c2c1,-9.89% [at 2.29 µM],
COc1ccc2nc3cc(Cl)ccc3c(Nc3ccc(O)c(CN4CCN(C)CC4)c3)c2c1,-28.4% [at 11.4 µM],
COc1cc(NC(=O)c2cc(Cl)ccc2Cl)ccc1-c1cc2ccccc2oc1=O,,4.47 µM (active)
CO/N=C(\C)CCN1CCCc2nc(C)c(C)cc21,-0.836% [at 11.4 µM],
CC(=O)NCCNc1ncnc2ccc(-c3ccccc3C(F)(F)F)cc12,5.92% [at 2.29 µM],
CCc1cccc2c(-c3ccccc3)c3c(nc12)OCC3,,12.6 µM (active)
Cc1cc([N+](=O)[O-])c(C)c(Br)c1C,20.3% [at 11.4 µM],
COc1cc(/C=N/Nc2snc(SC)c2C#N)cc(OC)c1OC,,4.47 µM (active)
OC[C@@H]1O[C@@H](n2cnc3c(SCc4ccccc4)ncnc32)[C@@H](O)[C@H]1O,5.12% [at 11.4 µM],
C=CCNC(=O)c1cccn1-c1ccsc1C(=O)OC,22.5%,
Cc1nc(NC(=O)c2ccccc2)sc1-c1csc(Nc2cccc(Cl)c2)n1,,3.55 µM (active)
COCC(=O)N1CCC2(CC1)CCN(c1ccccn1)CC2,-6.99%,
COc1ccc(N2CCN(C(=S)Nc3cc(C)cc(C)c3)CC2)cc1,-13.1%,
CC(C)c1ccccc1S(=O)c1ccccc1C(C)(C)O (stereo unspecified),-18.2% [at 11.4 µM],
CC(C)OC(=O)C(C#N)c1nc2ccccc2nc1N1CCN(Cc2ccccc2)CC1 (stereo unspecified),,2.82 µM (active)
